This is a sample that favours compounds with a hit; in the whole collection about 0.86% have one here.
CDC25B-CDK2 inh = primary biochemical HTRF screen for blockers of M-phase inducer phosphatase 2 binding to CDK2/cyclin A. P30305+P24941. HTRF CDC25B-CDK2/CyclinA binding, anti-His/anti-Flag; active compounds read high. z-score (no concentration beside the values). 0.72% of 94,000 active. AID 1259370, 2018; in the data active = z-score above about 3.2
HIV TAR-Tat = TAR RNA-Tat peptide displacers, HIV-1, primary screen, biochemical, FRET, FAM/TAMRA-labeled Tat. HIV-1 TAR RNA, Tat peptide displacement FRET; active compounds read high. z-score (concentration not given with the values). 0.6% of 100,000 active. AID 1259389, 2018; active = z-score of 3 or more in at least 2 runs
Hits are given with their value; - = inactive; . = not tested or not shown.

SMILES	CDC25B-CDK2 inh	HIV TAR-Tat
CCc1ccc(CN2CCN(Cc3cc(Br)ccc3O)CC2)cc1	-	-
CSc1cccc(NC(=O)N2Cc3ccccc3-n3cccc3C2C)c1 (configuration not stated)	.	-
[Cl-].[Cl][Pt].[NH2-].[NH2-].c1ccncc1	3.73	.
CN1CCN(c2ncnc3cc(N)ncc23)CC1	-	-
Cc1cc(Br)cc(Br)c1	-	.
CC[C@@H](C)C(=O)O[C@H]1[C@H](O)[C@H]2[C@@H](CN3C[C@@H](C)CC[C@H]3[C@@]2(C)O)[C@@H]2C[C@]34OC5(O)[C@@H](OC(=O)C(C)(O)C(C)O)CC[C@@]3(C)[C@@H]5[C@@H](OC(C)=O)[C@@H](OC(C)=O)[C@H]4[C@@]21O (some centres not stated)	.	10
COc1cc2c(cc1O)CC1c3c(cc(O)c(OC)c3-2)CCN1C (configuration not stated)	.	7.69
O=[N+]([O-])c1ccc(O)c([N+](=O)[O-])c1	.	-
CCn1nc(-c2ccccc2)nc2c(=O)n(C)c(=O)nc1-2	-	-
Cc1ccc(NC2=NCC(C)S2)c(C)c1 (configuration not stated)	-	-
COc1ccccc1NC(=O)N1Cc2ccccc2-n2cccc2C12CCN(C)CC2	-	-
O=C1C2CCN(CC2)C1Cc1ccco1 (configuration not stated)	11.9	.
CCC(C)C(=O)O[C@H]1[C@H](O)C2C(CN3CC(C)CCC3[C@@]2(C)O)C2C[C@]34O[C@]5(O)C(OC(=O)C(C)(O)C(C)O)CC[C@@]3(C)C5C(OC(C)=O)[C@@H](OC(C)=O)C4[C@@]21O (some centres not stated)	.	-
CCOc1ccccc1C1SCC(=O)Nc2c1c(C)nn2-c1nc2ccccc2s1 (configuration not stated)	-	-
CCNc1ccc([N+](=O)[O-])cc1[N+](=O)[O-]	-	.
CC[C@@H](CO)NC(=O)[C@@H]1C=C2c3cccc4c3c(cn4C)C[C@H]2N(C)C1	-	.
COc1ccc(CCNCc2ccc(OC)c(OC)c2)cc1OC	-	-
O=[N+]([O-])c1cc(O)c(O)c([N+](=O)[O-])c1	-	9.53
C[C@@H]1C(=O)OC2[C@H](O)C34[C@@H]5OC(=O)[C@@]3(O[C@@H]3OC(=O)[C@H](O)[C@@]34[C@H](C(C)(C)C)[C@H]5O)[C@]21O (some centres not stated)	.	-
COc1cc2c3c(c1OC)-c1ccccc1CC3N(C)CC2 (configuration not stated)	.	-
O=[P+](C1CCCCC1)C1CCCCC1	-	.
COc1ccc(NC(=O)N2Cc3ccccc3-n3cccc3C23CCN(C)CC3)cc1	-	-
Oc1ccc2c3c1OC1[C@@H](O)CC[C@@]4(O)[C@@H](C2)N(CC2CCC2)CC[C@]314 (some centres not stated)	.	-
CC(C)=CCCC1=CC(=O)c2c(O)ccc(O)c2C1=O	.	33.7
CCOC(=O)C1C(=O)NC23CCCCC2C1c1ccccc1O3 (configuration not stated)	-	.
SMILES	CDC25B-CDK2 inh	HIV TAR-Tat
O=C1C2CCN(CC2)C1Cc1ccc(OCCOc2ccccc2)cc1 (configuration not stated)	-	-
Cn1nc(-c2ccccc2)nc2c(=O)n(C)c(=O)nc1-2	5.75	-
c1ccc(-n2cccc2-c2nc(N3CC3)nc(N3CC3)n2)cc1	15.8	.
COc1cccc(CN2CCN(Cc3cc(Br)ccc3O)CC2)c1	16.1	-
COc1ccc(Cc2nccc3cc(OC)c(OC)cc23)cc1OC	13.3	-
O=C(NCc1ccc(F)cc1)N1Cc2ccccc2-n2cccc2C1c1cccs1 (configuration not stated)	.	-
O=C(c1cccc2ccccc12)c1cn(CCCCCF)c2ccccc12	.	-
CC[C@@H](CO)NC(=O)[C@@H]1C=C2c3cccc4[nH]cc(c34)C[C@H]2N(C)C1	4.21	-

Source: PubChem BioAssay (Center for Chemical Genomics, University of Michigan)
